# Assay outcomes: PubChem, Broad Institute
# FGF22 binding = binders of human FGF22 protein, primary screen, FGF22 synaptogenesis inhibitor project, biophysical, thermal shift, single point. recombinant FGF22 thermal shift, SYPRO orange fluorescence; percent of sucrose octasulfate shift, DMSO zero. hit rate 1.5% among 340,000. Fibroblast growth factor 22 (Homo sapiens), Q9HCT0. activity (Tm shift, normalised), % at 9.99 µM. AID 651658, 2012;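 active means mean Tm shift, scaled 0 neutral to 100 positive control, at about 1.3% or above, every replicate too, limit read from the data; inconclusive means no clear call, values can overlap the other calls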
# DENV2 CPE rescue = inhibitors of DENV2 cytopathic effect, primary screen, cell-based, plate reader, single concentration | DENV2-infected cells, cytopathic effect rescue | CPE inhibition, % at 9.99 µM | hit rate 1.7% among 350,000; in the data active means CPE inhibition above about 20%, passing the limit was not always enough; inconclusive means no clear call, values can overlap the other calls; tested in BHK-21 cells
# AF4-AF9 inh = inhibitors of AF4 peptide binding to AF9, primary screen, biochemical, AlphaScreen, biotin-AF4 peptide, FLAG-AF9, single point. Protein AF-9 (Homo sapiens), P42568. inhibition, % at 10 µM. hit rate 0.47% among 350,000;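 active means every replicate reaching a set inhibition limit, whatever the replicate mean, cut at about 25% in these data; inconclusive means mean inhibition reaches that limit but some replicates miss it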
# RAD52 inh = RAD52 DNA annealing inhibitors, primary screen, biochemical, FRET, single point, set 2; recombinant RAD52 DNA annealing, FRET fluorescence; inhibition, % at 18.7 µM; hit rate 0.46% among 360,000; DNA repair protein RAD52 homolog (Homo sapiens), P43351;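 active means every replicate showing at least 50% inhibition; inconclusive means mean inhibition at least 50% but not in every replicate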
# ERAP1 inh = human ERAP1 aminopeptidase inhibitors, primary screen, biochemical, single point, plate reader | Endoplasmic reticulum aminopeptidase 1 (Homo sapiens), Q9NZ08 | recombinant ERAP1, Leu-AMC fluorescence, 60 min | inhibition, % at 10.7 µM | hit rate 0.15% among 340,000 | AID 652197, 2013;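 active means mean replicate inhibition of at least 30%, or all replicates individually reaching that 30% level; inactive means mean below 30% and not every replicate reaching it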
# Target sequence (Q9NZ08 whole entry, looked up): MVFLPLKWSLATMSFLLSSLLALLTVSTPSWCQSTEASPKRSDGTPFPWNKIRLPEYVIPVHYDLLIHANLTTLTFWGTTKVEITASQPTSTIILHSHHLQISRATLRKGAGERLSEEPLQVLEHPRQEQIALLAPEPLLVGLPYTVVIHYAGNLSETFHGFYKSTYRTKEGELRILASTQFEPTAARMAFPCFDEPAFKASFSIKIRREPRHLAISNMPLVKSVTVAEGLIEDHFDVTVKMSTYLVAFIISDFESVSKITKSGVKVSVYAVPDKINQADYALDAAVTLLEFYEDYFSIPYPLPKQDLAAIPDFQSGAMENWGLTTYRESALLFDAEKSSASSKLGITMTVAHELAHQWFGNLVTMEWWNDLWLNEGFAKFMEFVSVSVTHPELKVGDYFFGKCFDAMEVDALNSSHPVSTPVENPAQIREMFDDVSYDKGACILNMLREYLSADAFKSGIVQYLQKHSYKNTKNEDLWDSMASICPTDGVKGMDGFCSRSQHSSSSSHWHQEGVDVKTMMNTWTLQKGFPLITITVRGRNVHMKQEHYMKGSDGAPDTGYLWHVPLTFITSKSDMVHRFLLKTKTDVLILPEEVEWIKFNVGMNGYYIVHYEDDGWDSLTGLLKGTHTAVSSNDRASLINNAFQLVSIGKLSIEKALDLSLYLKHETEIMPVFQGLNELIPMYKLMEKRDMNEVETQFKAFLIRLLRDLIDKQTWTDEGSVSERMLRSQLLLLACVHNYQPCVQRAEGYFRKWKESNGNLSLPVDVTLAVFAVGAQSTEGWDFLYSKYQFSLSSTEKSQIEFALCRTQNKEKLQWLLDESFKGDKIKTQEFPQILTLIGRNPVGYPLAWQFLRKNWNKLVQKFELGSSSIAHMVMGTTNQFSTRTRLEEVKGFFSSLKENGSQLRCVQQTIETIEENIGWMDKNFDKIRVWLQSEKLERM
# A number is an active result; n = inactive; u = inconclusive; x = no result shown; ! = a repeat was not active. Hits are enriched below; roughly 4% of the tested compounds scored in any of these assays.
SMILES,FGF22 binding,DENV2 CPE rescue,AF4-AF9 inh,RAD52 inh,ERAP1 inh
CN1C(=O)c2cc(NC(=O)Nc3ccccc3)ccc2OC[C@@H]2O[C@@H](CC(=O)O)CC[C@@H]21,n,57,n,x,x
COc1ccc(NC(=O)N2CCCCN3[C@H](C2)[C@H](c2ccc(-c4ccccc4C)cc2)[C@@H]3CO)cc1,n,26.8,n,n,n
O=C(O)C[C@H]1C[C@H]2c3cc(NC(=O)Nc4ccc(C(F)(F)F)cc4)ccc3O[C@H]2[C@H](CO)O1,n,x,x,n,x
CC(C)NC(=O)Nc1ccc2c(c1)C(=O)N([C@H](C)CO)C[C@H](C)[C@H](CN(C)Cc1ccc(C(F)(F)F)cc1)OCCCC[C@H](C)O2,n,n,n,n,n
COc1ccc(NS(=O)(=O)c2ccc(NC(C)=O)cc2)c(OC)c1,n,n,n,n,n
N#C[C@@H]1[C@@H](c2ccccc2-c2cccc(F)c2)[C@H](CO)N1C(=O)C1CCCC1,x,n,n,114,n
COCCNC(=O)CCC1CCN(C/C=C/c2ccccc2OC)CC1,n,29.0,n,n,n
COc1ccc(S(=O)(=O)N(C)C[C@H]2Oc3ccc(NC(=O)Nc4ccc5c(c4)OCO5)cc3CC(=O)N([C@@H](C)CO)C[C@@H]2C)cc1,n,96.8,x,n,n
COc1ccccc1CNC(=O)C[C@@H]1C[C@@H]2c3cc(NC(=O)C4CCC4)ccc3O[C@@H]2[C@@H](CO)O1,n,n,n,n,n
Cc1ccc(S(=O)(=O)Nc2ccc3c(c2)C(=O)N([C@H](C)CO)C[C@H](C)[C@H](CN(C)C(=O)Nc2cccc4ccccc24)O3)cc1,n,n,n,n,n
C[C@@H]1CN([C@@H](C)CO)C(=O)c2cc(NC(=O)c3ccccc3)ccc2O[C@@H](C)CCCCO[C@H]1CN(C)Cc1ccc(C(F)(F)F)cc1,n,48.6,n,n,n
Cc1ccc(S(=O)(=O)N(C)[C@H]2C[C@H]3c4cc(-c5ccc6c(c5)OCO6)ccc4CCN3C[C@H]2[C@H](C)O)cc1,n,32,x,n,n
O=C(O)c1cc(-c2ccc(/C=N/N3C(=O)C4C5C=CC(C6CC56)C4C3=O)o2)ccc1Cl (centres undefined),43.2,n,n,n,n
COc1ccc(C(=O)NN(C)c2nc(C(F)(F)F)nc3ccccc23)cc1,n,n,n,n,n
Cc1ncc([N+](=O)[O-])n1CCOC(=O)C12CC3CC(CC(C3)C1)C2,n,n,n,n,n
Cc1ccc(C(=O)C(C)OC(=O)Cc2c[nH]c3ccccc23)cc1 (centres undefined),n,26.5,n,n,n
CCc1ccccc1NC(=S)NC1CC2CCC(C1)N2Cc1ccco1 (centres undefined),n,n,n,n,n
COc1ccc(CCN2CC(C(=O)NCCc3cccnc3)CCC2=O)cc1 (centres undefined),n,n,n,n,n
CC(c1ccon1)N(C)Cc1c(C(=O)N(C)Cc2ccccc2)nc2ccccn12 (centres undefined),43.1,n,n,n,n
CN(C)CC(=O)N1CC2(C1)[C@H](c1ccccc1)[C@H](CO)N2S(=O)(=O)c1ccccc1,x,n,n,n,n
COc1ccc(C(=O)C=CNNC(=O)c2ccc(Cl)cc2)cc1,n,n,n,n,n
CCCNC(=O)[C@H]1[C@H](CO)[C@H]2Cn3c(cccc3=O)[C@@H]1N2S(=O)(=O)c1ccccc1F,n,n,n,n,n
C[C@H]1CN([C@@H](C)CO)C(=O)Cc2cc(NC(=O)Nc3ccc4c(c3)OCO4)ccc2O[C@H]1CN(C)Cc1ccc(C(=O)O)cc1,n,78,n,n,n
NC(=O)CC[C@H](NC(=O)c1ccc(F)cc1)C(=O)N1CCN(Cc2ccc3c(c2)OCO3)CC1,43.1,n,n,n,n
C[C@@H]1CCCCO[C@H](CN(C)C(=O)Nc2ccccc2)[C@@H](C)CN([C@H](C)CO)C(=O)c2cc(NS(=O)(=O)c3cn(C)cn3)ccc2O1,n,45!,n,n,n
Cn1ncc(Cl)c1C(=O)N1CCN(c2ccc(F)cc2)CC1,n,50,n,n,n
CC(C)CC#Cc1ccc([C@@H]2[C@H]3CN(C(=O)Nc4ccccc4)CCCCN3[C@H]2CO)cc1,n,33.1,n,n,n
C[C@@H]1CCCCO[C@H](CN(C)C(=O)Nc2ccc(F)cc2)[C@@H](C)CN([C@H](C)CO)C(=O)c2cc(NC(=O)Nc3ccc(C(F)(F)F)cc3)ccc2O1,n,n,n,n,n
